Rab9 prom act: Rab9 promoter activation; Huh7 Rab9 promoter-luciferase reporter, luminescence, 24 h; Potency, µM (series often up to 9.22 µM), inactives show at the top dose activation, negative = inhibition, hits mostly activators; hit rate 2.8% among 320,000; AID 485297; further: % of control where 0% means no effect; nearly all actives have a fitted effect of over 60% in size
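Luminescence from Amplite-detected luciferase (10 minutes, ambient) reports Rab9 promoter activation. Before that, stable Rab9-luciferase Huh7 cells (1500/well, reduced-serum OP-MEM I plus 10% FBS) were exposed to compound for 24 hours at 37C.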
SMN2 splice enh: increases expression of the SMN2 splice variant | HEK293 SMN2-luciferase splicing reporter, luminescence, 30-36 h | Potency, µM (top dose mostly 46.1 µM), for the others: at the top dose activity change, positive = activation, hits mostly activators | hit rate 2.8% among 210,000 | AID 1458; further: % of control where 0% means no effect; nearly all actives have a fitted effect of over 55% in size
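qHTS luciferase splicing reporter: luminescence rises when SMN2 exon 7 is included in transfected HEK293 cells. Compound exposure lasted 30-36 h at 37C, with 4.5 mM final sodium butyrate as control, followed by a ONE-Glo read.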
NPC1 promoter act: activates the NPC1 promoter; Potency, µM (series often up to 9.22 µM), inactives show at the highest dose activation, hits mostly activators; Huh7 NPC1 promoter luciferase reporter, 24 h; hit rate 2.4% among 320,000; further: % of control where 0% means no effect; nearly all actives have a fitted effect of over 60% in size
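Huh7 reporter cells (NPC1 promoter driving luciferase) are dosed with compound for 24 h at 37 °C, 5% CO2; luciferase detection reagent is then added and luminescence measured after 10 min at ambient temperature.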
FLuc modulator: counter-screen for miR-21 project: firefly luciferase inhibitors or activators. P08659. purified FLuc, Km substrates, luminescence inhibition. Potency, µM (highest dose often 57.5 µM), for inactives: at the highest dose activity change, negative = inhibition, most hits filed as inhibitors. hit rate 6.9% among 360,000;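 further: plate controls were vehicle for no effect and reference inhibitor for full effect; nearly all actives have a fitted effect of over 55% in size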
Target sequence (P08659 whole entry, looked up): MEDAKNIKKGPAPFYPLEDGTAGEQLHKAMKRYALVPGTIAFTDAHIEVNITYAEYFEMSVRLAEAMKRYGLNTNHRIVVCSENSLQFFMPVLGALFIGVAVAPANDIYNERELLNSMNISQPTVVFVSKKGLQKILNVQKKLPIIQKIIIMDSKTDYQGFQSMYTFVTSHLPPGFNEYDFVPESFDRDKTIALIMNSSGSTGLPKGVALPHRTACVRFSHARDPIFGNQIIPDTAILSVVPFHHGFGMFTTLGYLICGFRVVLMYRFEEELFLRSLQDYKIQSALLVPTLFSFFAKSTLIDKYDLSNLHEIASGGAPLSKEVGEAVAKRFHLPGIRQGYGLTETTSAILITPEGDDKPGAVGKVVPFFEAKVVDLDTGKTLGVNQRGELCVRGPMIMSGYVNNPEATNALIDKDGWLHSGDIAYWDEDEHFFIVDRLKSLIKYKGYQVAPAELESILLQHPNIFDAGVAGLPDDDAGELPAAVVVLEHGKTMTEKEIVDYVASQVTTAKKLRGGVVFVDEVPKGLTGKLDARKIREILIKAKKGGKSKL
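Purified P. pyralis luciferase, 10 nM final, with Km-level 10 uM D-luciferin and 10 uM ATP in 50 mM Tris acetate pH 7.5, 10 mM Mg acetate, 0.01% Tween-20, 0.05% BSA; 6-point qHTS titration about 60 µM downward; luminescence read.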
ELG1 genotoxic: induces genotoxicity in HEK293T cells with luciferase-tagged ELG1; hit rate 1.3% among 330,000; Potency, µM (doses to about 46 µM), for the others: top-dose activity change, positive = activation, actives largely listed as activators; AID 504466; HEK293T ELG1-luciferase reporter, luminescence, 16 h; further: % of control where 0% means no effect; nearly all actives have a fitted effect of over 60% in size
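After overnight (16 hr) compound treatment at 37 °C, ELG1-luciferase HEK293T cells were lysed with ONE-Glo; luminescence quantified 30 min later at room temperature.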
ELG1 DNA repair: blocks ELG1-dependent DNA repair in HEK293T cells. HEK293T ELG1-luciferase reporter, luminescence, 16 h; DNA damage induced by 5-fluorouridine. Potency, µM (doses to about 46.1 µM), for the others: top-dose activity change, negative = inhibition, most hits filed as inhibitors. hit rate 2.3% among 330,000. AID 504467; further: on the % scale 0 is the no-effect control and ±100 the full control effect; nearly all actives have a fitted effect of over 55% in size
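5-Fluorouridine DNA damage + compound/DMSO, 2,000 cells/well, 16 h, 37 °C/5% CO2. ONE-Glo, 30 min RT, luminescence. Readout = decrease in reporter signal.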
* = called active by the depositor; ? = inconclusive; nt = no result shown; [ ] = another dose, or the depositor's remark. Rows were chosen to be rich in hits. Some 9.3% of all compounds tested hit in one or more screens of this group. The call rests on the fitted dose curve; in most records, active means well fitted curve in the direction sought with a large enough effect; inconclusive means small, poorly fitted or top-dose-only effect, or another doubt; inactive means no such curve, though single readings can be large; an effect the other way counts as inactive or inconclusive. Potency means the concentration at half of the fitted maximal effect.

SMILES	Rab9 prom act	SMN2 splice enh	NPC1 promoter act	FLuc modulator	ELG1 genotoxic	ELG1 DNA repair
O=C(Nc1ccc2c(c1)OCCO2)c1oc2ccccc2c1NC(=O)C1CC1	17%	?	1%	?	-6%	?
CCn1c(SCC(=O)Nc2cc3oc4ccccc4c3cc2OC)nnc1-c1cccs1	1%	0%	2%	-11%	3%	18µM*
Cc1cc(C)n2c(SCC(=O)Nc3cc(S(=O)(=O)N(C)C)ccc3C)nnc2n1	nt	nt	nt	nt	7%	0%
CCN(Cc1ccccc1)S(=O)(=O)c1cc(C(=O)NCC2CCCCC2)ccc1OC	0%	-36%	-4%	2%	-4%	23µM*
COc1ccc2c(c1)Cc1sc(NC(C)=O)nc1-2	0.79µM*	5.6µM*	1µM*	4.8µM*	8.2µM*	?
COc1ccccc1N1CCN(C(=O)CSc2nnc3n2C(C)(C)Cc2ccccc2-3)CC1	-18%	nt	-6%	-1%	-21%	9.2µM*
Cc1ccc(CC2C(=O)N(c3cc(Cl)ccn3)C(=O)C2C)cc1 (stereo unspecified)	17%	nt	16%	?	9%	?
N/C(=N\OC(=O)Cc1ccc(Cl)cc1)c1ccncc1	-4%	-4%	-2%	-4%	-1%	-9%
Cc1ccc(Cc2cn3cc(-c4ccc(F)cc4)nc3s2)cc1	nt	?	nt	0.76µM*	nt	nt
CC(C)(C)OC(=O)N/N=C\c1cccnc1	?	nt	21%	11µM*	-13%	?
CCN(CC)C(=O)C1CCN(c2cc(C)nc3c(-c4ccc(OC)c(OC)c4)c(C)nn23)CC1	nt	6%	nt	-1%	nt	nt
COc1cc(O)c(C(CC(=O)N2CCN(c3ccccc3)CC2)c2ccc3c(c2)OCO3)c(OC)c1 (stereo unspecified)	-8%	nt	-1%	0%	-3%	14%
O=C(Nc1ccc(Br)cc1F)C1CCCN(S(=O)(=O)c2cnc[nH]2)C1 (stereo unspecified)	2%	-14%	1%	2%	-1%	-25%
COc1cccc(NC2=Nc3cccc4cccc2c34)c1	-3%	14%	-3%	12µM*	4%	?
O=C(CN1CCN(C(=O)c2cccc(F)c2)CC1)NC1CCCCC1	1%	-10%	1%	-2%	-1%	-3%
C/C(=N\NC(=O)c1nc2ccccn2c1C)c1ccco1	2.5µM*	263%	?	?	?	?
O=C(CSc1ccccn1)Nc1ccc(N2CCOCC2)cc1	5%	15%	-1%	-15%	-1%	-6%
Cc1cc(N)n(-c2ccccc2)n1	3%	0%	2%	0%	1%	14%
CN1CCc2nc(NC(=O)c3cccc(OC(F)F)c3)sc2C1	22%	16%	24%	11µM*	?	?
COc1ccc(C2CC(=O)c3sc(NC(C)=O)nc3C2)cc1 (stereo unspecified)	24%	-13%	26%	27µM*	?	?
O=C(CSc1ccc2nnc(-c3ccc(F)cc3)n2n1)N1CCCc2ccccc21	-7%	6%	-1%	-1%	-8%	18µM*
CCCn1nc(NC(=O)c2cccs2)c2cc3cc(OC)ccc3nc21	6%	22%	5%	11µM*	19%	?
CCOC(=O)c1sc2ncnc(OC)c2c1C	12%	11%	4%	-5%	-1%	23%
CCOC(=O)c1sc(NC(=S)NC(=O)C2CC2)cc1C	-5%	nt	0%	2%	?	?
CCOC(=O)c1c(NC(=O)c2cc3ccccc3c(=O)o2)sc2c1CCC(C(C)(C)C)C2 (stereo unspecified)	nt	-4%	nt	17µM*	nt	nt
SMILES	Rab9 prom act	SMN2 splice enh	NPC1 promoter act	FLuc modulator	ELG1 genotoxic	ELG1 DNA repair
CCCOc1ccc(C(=O)Nc2nc(C)c(Cc3ccc4c(c3)OCO4)s2)cc1	2%	-53%	0%	?	17%	?
Cc1ccc(OCCCN2CCOCC2)c([N+](=O)[O-])c1	?	?	?	21µM*	?	?
O=C(CNC(=O)C1CCCCC1)OCC(=O)c1ccc(Br)cc1	0%	nt	1%	1.7µM*	4%	7%
O=C(NCc1ccco1)C(c1ccccc1)N(Cc1ccccc1)C(=O)Cn1nnc2ccccc21 (stereo unspecified)	2%	6%	-3%	8%	-5%	18µM*
O=C1c2ccccc2S(=O)(=O)N1CC1CC(c2ccccc2)=NO1 (stereo unspecified)	1.4µM*	14%	3.2µM*	6µM*	4.1µM*	?
Nc1ccc2oc(=O)c(-c3ccccc3)cc2c1	19%	nt	?	?	?	24%
Cc1ccc(C)c(OCC(=O)Nc2cccc(C(=O)O)c2)c1C	?	13µM*	?	11µM*	?	?
O=C(NC1CCCCC1)c1cc(-c2cccs2)on1	2µM*	nt	3.2µM*	?	?	?
O=C(CN1C(=O)c2ccccc2S1(=O)=O)N1CCOCC1	3%	?	9%	-2%	11%	?
COc1ccc2c(c1)-c1nc(NC(=O)c3cccs3)sc1CC2	20%	4%	3%	19µM*	-1%	?
COc1ccc(NC(=O)C2=C(C)Nc3ncnn3C2c2ccccn2)cc1 (stereo unspecified)	nt	nt	nt	-3%	nt	nt
Cc1ccc(C(=O)c2c(N)c(-c3nc(-c4ccc5c(c4)OCO5)cs3)c3ccccn23)cc1C	nt	-4%	nt	0%	nt	nt
C=CCSc1cc(C)nc2c(-c3ccccc3)c(C)nn12	2%	nt	-4%	12µM*	3%	-10%
CCOc1ccc(C(=O)CN2CCN(S(=O)(=O)c3ccc(F)cc3)CC2)cc1	0%	-21%	-6%	4%	0%	-7%
O=C(COc1ccc2oc(-c3ccco3)cc(=O)c2c1)N1CCCCC1	4%	3%	3%	17µM*	-1%	10%
O=C(COc1nsnc1N1CCOCC1)Nc1ccc(Cl)cc1	-1%	-12%	-4%	-7%	-1%	4%
CN1CCN(Cc2cccc(Oc3ccc(Cl)cc3)c2)CC1	6%	-19%	-5%	?	7%	?
O=C(c1ccccn1)N1CCCC(N2CCN(c3ccccc3)CC2)C1 (stereo unspecified)	0%	nt	2%	-1%	1%	-1%
CS(=O)(=O)c1ccc2nc(NC(=O)c3cc([N+](=O)[O-])cc([N+](=O)[O-])c3)sc2c1	2%	nt	12%	?	-2%	-9%
Cc1cc(C)cc(NC(=O)N2CCC(c3nc4ccccc4o3)CC2)c1	1%	-15%	-8%	1%	-12%	-16%
COc1ccccc1CNCC(=O)Nc1ccc(N2CCOCC2)cc1	-14%	?	-4%	0%	1%	1%
CCn1c(C)nc2cc(S(=O)(=O)C(F)(F)C(F)C(F)(F)F)ccc21 (stereo unspecified)	-2%	-25%	10%	-8%	3%	7.3µM*
COC(=O)Cn1c(SCc2ccccc2)nc2ccccc21	12%	12%	22%	15µM*	?	?

Bioassay records deposited in PubChem by National Center for Advancing Translational Sciences (NCATS).
